Test results published in PubChem BioAssay (Tox21).
Results filed as inconclusive are left out. Where a call stands in place of a potency, no number is given. Active and inactive are the calls of the source. The call rests on the fitted dose curve; in most records, active means well fitted curve in the direction sought with a large enough effect in the repeat runs; inconclusive means weak or mixed curves; inactive means no such curve, though single readings can be large; an effect the other way counts as inactive or inconclusive.

Legend:
[1] = qHTS assay to identify small molecule antagonists of the retinoid acid receptor (RAR) signaling pathway - cell viability counter screen (AID 1159551); further: nearly all actives have a fitted effect of over 35% in size; further: potency means the concentration at half of the fitted maximal effect
Summary of the method: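 In this counter screen, the RARE-luciferase line C3RL4 was exposed for 6 h at 37 C and 5% CO2 to compounds with retinol at 1 uM final. Cellular ATP, read by luminescence, served as the viability measure.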

[2] = qHTS assay to identify small molecule antagonists of the retinoic acid receptor (RAR) signaling pathway (AID 1159552; further: nearly all actives have a fitted effect of over 50% in size; further: potency means the concentration at half of the fitted maximal effect)
Summary of the method: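 Luminescence from a RARE luciferase reporter in C3RL4 cells served as read-out. Cells received compounds together with 1 uM final retinol and incubated 6 hr at 37 C before detection reagent was added for 30 min at room temperature.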

[3] = qHTS assay to identify small molecule agonists of the retinoic acid receptor (RAR) signaling pathway (AID 1159553)
Summary of the method: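 In this cell-based screen, 1,000 C3RL4 cells per well were cultured overnight, dosed with test chemicals in DMSO for 6 hr, and assessed for RARE luciferase luminescence.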

[4] = qHTS assay to identify small molecule antagonists of the estrogen related receptor (ERR) signaling pathway from Tox21 library - cell viability counter screen (AID 1224834); further: nearly all actives have a fitted effect of over 30% in size; further: potency means the concentration at half of the fitted maximal effect
Summary of the method: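 Counter screen run in ERR cells (2,000 cells/well): cells pre-incubated 6 h, then treated with compounds for 17.5 h at 37 C. Fluorescence was read 30 min after CellTiter-Fluor addition.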

| Structure (SMILES) | Potency [1] | Potency [2] | Potency [3] | Potency [4] |
| --- | --- | --- | --- | --- |
| FC(Cl)(Cl)Cl | inactive | inactive | inactive | inactive |
| OC(c1ccc(Cl)cc1)(c1ccc(Cl)cc1)C(Cl)(Cl)Cl | inactive | inactive | inactive | inactive |
| CC(C)[C@H](C(=O)OC(C#N)c1cccc(Oc2ccccc2)c1)c1ccc(OC(F)F)cc1 (stereo partly specified) | inactive | inactive | inactive | inactive |
| Cc1ccc(OP(=O)(Oc2ccccc2)Oc2ccccc2)cc1 | inactive | inactive | inactive | inactive |
| CCOC(=O)OC1=C(c2cc(C)ccc2C)C(=O)NC12CCC(OC)CC2 (stereo unspecified) | inactive | 43.2 µM (active) | inactive | inactive |
| COc1ccc(OC)c(CC(C)N)c1 (stereo unspecified) | inactive | inactive | inactive | inactive |
| C[C@]12CC[C@H]3[C@@H](CCC4=CC(=O)CC[C@@]43C)[C@@H]1CC[C@@H]2O | inactive | 48.2 µM (active) | inactive | inactive |
| COP(=O)(CCC(=O)NCO)OC | inactive | inactive |  | inactive |
| CC(C)(C)OO | inactive | inactive | inactive | inactive |
| Cc1c(Cl)c(=O)oc2cc(OP(=O)(OCCCl)OCCCl)ccc12 | inactive | inactive | inactive | inactive |
| CCCCCCCCCCCCCN1CC(C)OC(C)C1 (stereo unspecified) | inactive | inactive | inactive | inactive |
| CCCCCCCCCCCCBr | inactive | inactive | inactive | inactive |
| BrC(Br)Br | inactive | inactive | inactive | inactive |
| C[C@H]1CC[C@@H]2[C@@H](C)[C@H]3[C@H](C[C@H]4[C@@H]5CC=C6CC(O[C@@H]7O[C@H](CO)[C@H](O)[C@H](O[C@@H]8O[C@H](CO)[C@@H](O)[C@H](O)[C@H]8O)[C@H]7O[C@H]7O[C@@H](C)[C@H](O)[C@@H](O)[C@H]7O)CC[C@]6(C)[C@H]5CC[C@]34C)N2C1 (stereo partly specified) | 25.1 µM (active) | 28.2 µM (active) | inactive | 22.4 µM (active) |
| [Cl][Sn]([c]1ccccc1)([c]1ccccc1)[c]1ccccc1 | 4.61 µM (active) | 0.092 µM (active) |  | 1.16 µM (active) |
| ClC1=C(Cl)C2(Cl)C3C(Cl)C=CC3C1(Cl)C2(Cl)Cl (stereo unspecified) | inactive | inactive | inactive | 68.6 µM (active) |
| CC(Cl)CN(C)C (stereo unspecified) | inactive | inactive |  | inactive |
| Fc1ccc(Oc2ccnc3cc(Cl)cc(Cl)c23)cc1 | inactive | inactive |  | inactive |
| O=C(NC(=O)c1c(F)cccc1F)Nc1cc(Cl)c(OC(F)(F)C(F)F)c(Cl)c1 | inactive | inactive |  | inactive |
| Cn1[nH]nnc1=S | inactive | inactive |  | inactive |
| CC(C)(C)c1cc([N+](=O)[O-])cc(C(C)(C)C)c1O | inactive | 15.4 µM (active) |  | 13.7 µM (active) |
| N#Cc1ccccc1Cl | inactive | inactive |  | inactive |

| Structure (SMILES) | Potency [1] | Potency [2] | Potency [3] | Potency [4] |
| --- | --- | --- | --- | --- |
| Oc1ccccc1Br | inactive | inactive |  | inactive |
| ClCCN1CCOCC1 | inactive | inactive |  | inactive |
| O=C(Cl)c1ccc(Cl)cc1 | inactive | inactive |  | inactive |
| Cc1cccc(OP(=O)(Oc2cccc(C)c2)Oc2cccc(C)c2)c1 | inactive | inactive |  | inactive |
| CCOP(=S)(OCC)SCS(=O)(=O)CC | inactive | inactive |  | inactive |
| ClCc1ccccc1CCl | inactive | inactive |  | inactive |
| C[As+](C)(C)CC(=O)[O-] | inactive | inactive |  | inactive |
| CNC(C)Cc1ccc2c(c1)OCO2 (stereo unspecified) | inactive | inactive |  | inactive |
| CC(C)(c1ccc(O)c(-c2ccccc2)c1)c1ccc(O)c(-c2ccccc2)c1 | 54.5 µM (active) | 54.5 µM (active) |  | 61.1 µM (active) |
| Oc1ccc2ccc3cccc4ccc1c2c34 | inactive | inactive |  | inactive |
| N#Cc1ccc(O)cc1 | inactive | inactive |  | inactive |
| [Cl][Sb]([Cl])[Cl] | inactive | inactive |  | 21.7 µM (active) |
| CCOC(=O)c1ccccc1S(=O)(=O)NC(=O)Nc1nc(Cl)cc(OC)n1 | inactive | inactive |  | inactive |
| COc1ccc([N+](=O)[O-])cc1O | inactive | inactive |  | inactive |
| CC(c1ccc(O)cc1)c1ccc(O)cc1 | inactive | inactive |  | inactive |
| N#CCCO | inactive | inactive |  | inactive |
| COc1ccc(OC)c(C=O)c1 | inactive | inactive |  | inactive |
| CCCCOP(=O)(CCCC)OCCCC | inactive | inactive |  | inactive |
| Cc1ccc(CCl)cc1 | inactive | inactive |  | inactive |
| CC(C)(COCC1CO1)COCC1CO1 (stereo unspecified) | inactive | inactive |  | inactive |
| ClC1=C(Cl)[C@]2(Cl)[C@@H]3[C@@H](Cl)[C@H](Cl)C[C@@H]3[C@@]1(Cl)C2(Cl)Cl | inactive | inactive |  | inactive |
| CCC[CH2][Sn]([CH2]CCC)([CH2]CCC)[O]C(=O)c1ccccc1 | 4.86 µM (active) | 0.686 µM (active) |  | 2.17 µM (active) |
